Columns and labels:
[1] = biological target: T1, Serine/threonine-protein kinase TBK1 (Homo sapiens) (UniProt Q9UHD2); conditions: at 10 µM
T1 sequence (whole entry): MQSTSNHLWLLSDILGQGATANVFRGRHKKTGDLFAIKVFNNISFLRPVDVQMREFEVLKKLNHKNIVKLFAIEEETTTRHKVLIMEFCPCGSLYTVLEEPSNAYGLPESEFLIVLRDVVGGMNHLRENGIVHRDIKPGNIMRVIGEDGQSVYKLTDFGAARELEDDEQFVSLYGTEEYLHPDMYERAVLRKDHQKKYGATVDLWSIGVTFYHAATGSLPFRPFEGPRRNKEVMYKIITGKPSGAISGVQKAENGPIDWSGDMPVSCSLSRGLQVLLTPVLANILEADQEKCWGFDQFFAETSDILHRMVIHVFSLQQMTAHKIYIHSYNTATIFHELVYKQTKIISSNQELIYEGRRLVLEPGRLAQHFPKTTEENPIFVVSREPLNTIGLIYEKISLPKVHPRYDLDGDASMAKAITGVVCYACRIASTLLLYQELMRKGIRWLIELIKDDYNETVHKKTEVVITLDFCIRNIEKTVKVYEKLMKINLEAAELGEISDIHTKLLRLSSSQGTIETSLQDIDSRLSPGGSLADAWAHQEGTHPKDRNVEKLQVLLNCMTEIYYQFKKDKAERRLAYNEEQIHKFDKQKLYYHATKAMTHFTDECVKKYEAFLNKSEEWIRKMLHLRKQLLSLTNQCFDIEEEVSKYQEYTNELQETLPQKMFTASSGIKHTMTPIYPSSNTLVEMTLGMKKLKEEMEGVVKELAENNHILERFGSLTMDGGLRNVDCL

[2] = biological target: T2, TGF-beta receptor type-1 (Homo sapiens) (UniProt P36897); conditions: at 1 µM
T2 sequence (whole entry): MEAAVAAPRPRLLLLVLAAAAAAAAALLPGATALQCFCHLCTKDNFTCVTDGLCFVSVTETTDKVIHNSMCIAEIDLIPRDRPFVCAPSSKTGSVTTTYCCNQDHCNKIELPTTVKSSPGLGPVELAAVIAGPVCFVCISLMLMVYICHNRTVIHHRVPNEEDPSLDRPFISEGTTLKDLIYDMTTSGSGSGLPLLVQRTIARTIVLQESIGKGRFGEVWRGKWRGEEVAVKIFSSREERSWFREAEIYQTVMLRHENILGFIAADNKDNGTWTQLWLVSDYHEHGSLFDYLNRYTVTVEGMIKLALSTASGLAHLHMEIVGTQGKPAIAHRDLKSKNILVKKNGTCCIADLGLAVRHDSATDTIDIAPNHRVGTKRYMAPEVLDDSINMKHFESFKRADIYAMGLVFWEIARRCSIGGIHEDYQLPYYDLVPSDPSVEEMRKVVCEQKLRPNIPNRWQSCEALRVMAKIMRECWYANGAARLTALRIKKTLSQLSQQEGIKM

[3] = biological target: T2, TGF-beta receptor type-1 (Homo sapiens); conditions: at 10 µM
[4] = biological target: T3, Inhibitor of nuclear factor kappa-B kinase subunit alpha (Homo sapiens) (UniProt O15111); conditions: at 1 µM
T3 sequence (whole entry): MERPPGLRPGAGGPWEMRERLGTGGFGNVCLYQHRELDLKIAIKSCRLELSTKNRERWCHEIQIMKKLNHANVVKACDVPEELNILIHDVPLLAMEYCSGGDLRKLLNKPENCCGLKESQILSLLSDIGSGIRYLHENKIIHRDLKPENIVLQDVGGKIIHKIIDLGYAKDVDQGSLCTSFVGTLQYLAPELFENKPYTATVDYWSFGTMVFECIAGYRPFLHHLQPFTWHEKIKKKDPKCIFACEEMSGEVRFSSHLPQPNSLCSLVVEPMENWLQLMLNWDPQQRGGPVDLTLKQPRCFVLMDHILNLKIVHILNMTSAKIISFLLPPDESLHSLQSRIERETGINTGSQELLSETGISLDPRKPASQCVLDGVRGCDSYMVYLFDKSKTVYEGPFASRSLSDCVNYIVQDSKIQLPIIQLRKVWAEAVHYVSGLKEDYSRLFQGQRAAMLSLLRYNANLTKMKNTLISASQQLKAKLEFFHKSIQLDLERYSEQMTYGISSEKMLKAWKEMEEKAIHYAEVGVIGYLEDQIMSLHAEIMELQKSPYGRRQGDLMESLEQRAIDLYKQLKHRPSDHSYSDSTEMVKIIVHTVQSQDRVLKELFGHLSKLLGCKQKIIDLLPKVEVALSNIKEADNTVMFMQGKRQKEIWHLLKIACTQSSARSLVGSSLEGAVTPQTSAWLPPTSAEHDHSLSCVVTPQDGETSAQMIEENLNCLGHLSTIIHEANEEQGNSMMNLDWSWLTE

[5] = biological target: T3, Inhibitor of nuclear factor kappa-B kinase subunit alpha (Homo sapiens); conditions: at 10 µM
[6] = biological target: T4, Inhibitor of nuclear factor kappa-B kinase subunit beta (Homo sapiens) (UniProt O14920); conditions: at 1 µM
T4 sequence (whole entry): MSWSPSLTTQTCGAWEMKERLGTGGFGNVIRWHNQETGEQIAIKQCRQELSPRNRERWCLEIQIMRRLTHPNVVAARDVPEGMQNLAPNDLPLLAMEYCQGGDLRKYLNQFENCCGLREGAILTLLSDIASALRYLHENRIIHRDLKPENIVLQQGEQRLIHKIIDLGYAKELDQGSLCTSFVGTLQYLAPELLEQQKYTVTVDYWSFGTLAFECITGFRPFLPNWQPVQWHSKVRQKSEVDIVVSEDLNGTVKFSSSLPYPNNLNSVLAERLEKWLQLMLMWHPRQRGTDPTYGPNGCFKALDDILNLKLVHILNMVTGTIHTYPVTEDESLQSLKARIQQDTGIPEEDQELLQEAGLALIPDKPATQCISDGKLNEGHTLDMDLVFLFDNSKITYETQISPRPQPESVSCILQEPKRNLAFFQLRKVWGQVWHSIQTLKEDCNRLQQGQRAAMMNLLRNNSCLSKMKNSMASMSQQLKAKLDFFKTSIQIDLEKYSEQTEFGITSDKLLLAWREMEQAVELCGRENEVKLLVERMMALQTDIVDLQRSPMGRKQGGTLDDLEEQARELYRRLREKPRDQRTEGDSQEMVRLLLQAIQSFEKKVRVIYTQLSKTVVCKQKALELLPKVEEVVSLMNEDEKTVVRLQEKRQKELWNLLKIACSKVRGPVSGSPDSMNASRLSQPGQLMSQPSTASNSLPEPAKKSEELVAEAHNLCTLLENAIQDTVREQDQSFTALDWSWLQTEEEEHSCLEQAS

[7] = biological target: T4, Inhibitor of nuclear factor kappa-B kinase subunit beta (Homo sapiens); conditions: at 10 µM
[8] = biological target: Interleukin-1 receptor-associated kinase 1 (Homo sapiens) (UniProt P51617); conditions: at 1 µM
[9] = biological target: Interleukin-1 receptor-associated kinase 1 (Homo sapiens) (UniProt P51617); conditions: at 10 µM
[10] = biological target: T5, Interleukin-1 receptor-associated kinase 4 (Homo sapiens) (UniProt Q9NWZ3); conditions: at 1 µM
T5 sequence (whole entry): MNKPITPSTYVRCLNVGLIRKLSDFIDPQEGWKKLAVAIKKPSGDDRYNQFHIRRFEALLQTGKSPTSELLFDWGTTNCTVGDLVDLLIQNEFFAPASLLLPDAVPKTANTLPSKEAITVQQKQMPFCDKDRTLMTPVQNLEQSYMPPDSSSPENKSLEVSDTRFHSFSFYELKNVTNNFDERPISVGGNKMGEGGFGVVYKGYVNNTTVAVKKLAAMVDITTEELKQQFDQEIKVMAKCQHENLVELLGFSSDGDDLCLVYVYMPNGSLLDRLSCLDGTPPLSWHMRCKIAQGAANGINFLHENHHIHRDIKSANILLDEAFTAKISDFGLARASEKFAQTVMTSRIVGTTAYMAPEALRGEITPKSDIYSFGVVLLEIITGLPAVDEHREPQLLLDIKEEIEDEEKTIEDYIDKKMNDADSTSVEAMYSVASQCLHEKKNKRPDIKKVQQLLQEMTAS

[11] = biological target: T5, Interleukin-1 receptor-associated kinase 4 (Homo sapiens); conditions: at 10 µM
[12] = biological target: Insulin receptor-related protein (Homo sapiens) (UniProt P14616); conditions: at 10 µM
[13] = biological target: T6, Tyrosine-protein kinase ITK/TSK (Homo sapiens) (UniProt Q08881); conditions: at 1 µM
T6 sequence (whole entry): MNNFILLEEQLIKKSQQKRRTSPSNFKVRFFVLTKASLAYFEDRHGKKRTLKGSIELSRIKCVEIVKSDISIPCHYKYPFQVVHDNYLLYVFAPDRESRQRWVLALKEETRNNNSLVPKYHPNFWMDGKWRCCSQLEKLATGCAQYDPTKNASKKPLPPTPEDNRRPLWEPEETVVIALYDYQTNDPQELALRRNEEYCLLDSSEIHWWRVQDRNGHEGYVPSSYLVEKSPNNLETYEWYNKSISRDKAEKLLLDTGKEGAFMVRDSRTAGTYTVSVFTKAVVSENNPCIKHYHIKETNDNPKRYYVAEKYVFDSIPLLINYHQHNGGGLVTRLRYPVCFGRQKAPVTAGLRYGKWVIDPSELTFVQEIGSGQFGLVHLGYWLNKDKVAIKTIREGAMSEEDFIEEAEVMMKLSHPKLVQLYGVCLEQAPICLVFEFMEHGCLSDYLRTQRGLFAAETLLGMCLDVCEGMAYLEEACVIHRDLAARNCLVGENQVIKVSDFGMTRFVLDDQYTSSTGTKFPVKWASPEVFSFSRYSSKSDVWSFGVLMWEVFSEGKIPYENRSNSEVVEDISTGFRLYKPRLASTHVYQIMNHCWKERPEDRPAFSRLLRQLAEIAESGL

[14] = biological target: Insulin-like growth factor 1 receptor (Homo sapiens) (UniProt P08069); conditions: at 10 µM
[15] = biological target: Insulin receptor (Homo sapiens) (UniProt P06213); conditions: at 10 µM
[16] = biological target: Insulin receptor (Homo sapiens) (UniProt P06213); conditions: at 1 µM
[17] = biological target: Insulin receptor (Homo sapiens) (UniProt P06213); conditions: at 1 µM; remark: listed apart in the source
[18] = biological target: Insulin receptor (Homo sapiens) (UniProt P06213); conditions: at 10 µM; remark: listed apart in the source
[19] = biological target: Insulin receptor-related protein (Homo sapiens) (UniProt P14616); conditions: at 1 µM
[20] = biological target: Insulin-like growth factor 1 receptor (Homo sapiens) (UniProt P08069); conditions: at 1 µM

Sequence of Insulin receptor-related protein (Homo sapiens) (P14616 27-742 limits assumed): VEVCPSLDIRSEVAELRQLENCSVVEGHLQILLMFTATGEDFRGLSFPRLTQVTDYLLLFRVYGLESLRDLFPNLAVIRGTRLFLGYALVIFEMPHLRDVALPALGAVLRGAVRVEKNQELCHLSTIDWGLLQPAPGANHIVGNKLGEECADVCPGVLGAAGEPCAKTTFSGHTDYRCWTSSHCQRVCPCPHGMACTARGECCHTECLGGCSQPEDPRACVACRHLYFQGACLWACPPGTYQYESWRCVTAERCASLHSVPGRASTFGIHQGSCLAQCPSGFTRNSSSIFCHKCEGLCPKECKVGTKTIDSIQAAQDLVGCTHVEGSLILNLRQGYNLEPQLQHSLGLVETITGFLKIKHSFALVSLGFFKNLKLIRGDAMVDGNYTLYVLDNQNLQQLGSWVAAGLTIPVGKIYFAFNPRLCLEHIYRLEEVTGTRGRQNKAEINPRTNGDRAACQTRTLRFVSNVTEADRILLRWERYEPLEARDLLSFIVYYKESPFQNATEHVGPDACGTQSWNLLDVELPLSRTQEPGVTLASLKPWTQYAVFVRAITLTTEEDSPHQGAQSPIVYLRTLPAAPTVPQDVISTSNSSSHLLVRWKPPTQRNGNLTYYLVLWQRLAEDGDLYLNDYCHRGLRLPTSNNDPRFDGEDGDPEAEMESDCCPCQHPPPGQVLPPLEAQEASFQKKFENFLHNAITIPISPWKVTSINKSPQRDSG
Sequence of Insulin receptor-related protein (Homo sapiens) (P14616 747-1297 limits assumed): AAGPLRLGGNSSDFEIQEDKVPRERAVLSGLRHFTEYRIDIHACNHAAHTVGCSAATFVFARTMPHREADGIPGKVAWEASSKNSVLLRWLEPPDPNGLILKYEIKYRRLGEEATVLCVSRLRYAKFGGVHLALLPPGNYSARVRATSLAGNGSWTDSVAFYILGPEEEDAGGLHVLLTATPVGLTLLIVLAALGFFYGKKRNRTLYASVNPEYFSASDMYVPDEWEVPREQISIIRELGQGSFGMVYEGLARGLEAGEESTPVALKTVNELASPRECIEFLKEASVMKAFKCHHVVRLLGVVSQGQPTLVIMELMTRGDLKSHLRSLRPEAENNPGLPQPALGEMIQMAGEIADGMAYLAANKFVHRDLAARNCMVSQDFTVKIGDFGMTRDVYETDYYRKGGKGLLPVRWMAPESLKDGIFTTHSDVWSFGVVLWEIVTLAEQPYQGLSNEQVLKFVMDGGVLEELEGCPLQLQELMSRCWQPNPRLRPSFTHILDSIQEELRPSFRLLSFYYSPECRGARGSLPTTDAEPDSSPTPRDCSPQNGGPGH
Sequence of Insulin receptor (Homo sapiens) (P06213 28-758 limits assumed): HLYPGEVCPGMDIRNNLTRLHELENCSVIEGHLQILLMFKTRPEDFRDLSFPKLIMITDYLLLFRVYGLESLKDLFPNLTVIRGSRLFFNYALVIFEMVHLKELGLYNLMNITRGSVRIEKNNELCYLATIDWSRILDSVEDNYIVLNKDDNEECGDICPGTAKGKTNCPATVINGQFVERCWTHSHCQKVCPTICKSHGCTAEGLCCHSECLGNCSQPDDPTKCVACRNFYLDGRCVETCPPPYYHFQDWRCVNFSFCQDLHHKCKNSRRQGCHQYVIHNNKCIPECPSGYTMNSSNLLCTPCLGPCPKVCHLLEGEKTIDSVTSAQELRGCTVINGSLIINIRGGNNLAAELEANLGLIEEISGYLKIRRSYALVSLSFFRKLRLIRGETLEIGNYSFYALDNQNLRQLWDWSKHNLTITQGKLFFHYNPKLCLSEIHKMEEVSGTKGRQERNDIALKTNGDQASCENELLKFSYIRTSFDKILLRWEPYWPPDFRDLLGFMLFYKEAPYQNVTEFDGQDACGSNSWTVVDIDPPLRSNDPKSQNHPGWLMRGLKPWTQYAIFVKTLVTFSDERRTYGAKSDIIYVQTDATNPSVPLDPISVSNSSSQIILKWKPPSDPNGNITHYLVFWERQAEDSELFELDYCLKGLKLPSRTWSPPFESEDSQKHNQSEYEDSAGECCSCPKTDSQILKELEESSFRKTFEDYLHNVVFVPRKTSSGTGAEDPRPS
Sequence of Insulin receptor (Homo sapiens) (P06213 763-1382 limits assumed): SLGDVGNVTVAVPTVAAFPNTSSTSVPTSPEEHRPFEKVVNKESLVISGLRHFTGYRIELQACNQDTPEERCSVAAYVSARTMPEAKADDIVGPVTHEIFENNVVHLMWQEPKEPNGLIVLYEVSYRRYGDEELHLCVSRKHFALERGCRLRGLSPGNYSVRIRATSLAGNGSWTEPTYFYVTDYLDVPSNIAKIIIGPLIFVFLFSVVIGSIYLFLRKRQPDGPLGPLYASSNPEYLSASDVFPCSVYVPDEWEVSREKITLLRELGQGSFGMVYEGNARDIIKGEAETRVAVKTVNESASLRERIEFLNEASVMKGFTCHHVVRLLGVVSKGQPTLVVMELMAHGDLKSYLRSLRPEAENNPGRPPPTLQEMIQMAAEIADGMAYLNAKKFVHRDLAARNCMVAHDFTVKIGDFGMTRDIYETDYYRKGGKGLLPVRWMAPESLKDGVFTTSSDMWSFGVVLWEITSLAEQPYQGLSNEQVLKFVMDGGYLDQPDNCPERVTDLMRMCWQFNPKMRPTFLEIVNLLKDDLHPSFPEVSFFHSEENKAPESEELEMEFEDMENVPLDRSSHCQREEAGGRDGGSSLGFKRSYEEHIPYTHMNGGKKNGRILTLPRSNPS
Sequence of Insulin-like growth factor 1 receptor (Homo sapiens) (P08069 31-736 limits assumed): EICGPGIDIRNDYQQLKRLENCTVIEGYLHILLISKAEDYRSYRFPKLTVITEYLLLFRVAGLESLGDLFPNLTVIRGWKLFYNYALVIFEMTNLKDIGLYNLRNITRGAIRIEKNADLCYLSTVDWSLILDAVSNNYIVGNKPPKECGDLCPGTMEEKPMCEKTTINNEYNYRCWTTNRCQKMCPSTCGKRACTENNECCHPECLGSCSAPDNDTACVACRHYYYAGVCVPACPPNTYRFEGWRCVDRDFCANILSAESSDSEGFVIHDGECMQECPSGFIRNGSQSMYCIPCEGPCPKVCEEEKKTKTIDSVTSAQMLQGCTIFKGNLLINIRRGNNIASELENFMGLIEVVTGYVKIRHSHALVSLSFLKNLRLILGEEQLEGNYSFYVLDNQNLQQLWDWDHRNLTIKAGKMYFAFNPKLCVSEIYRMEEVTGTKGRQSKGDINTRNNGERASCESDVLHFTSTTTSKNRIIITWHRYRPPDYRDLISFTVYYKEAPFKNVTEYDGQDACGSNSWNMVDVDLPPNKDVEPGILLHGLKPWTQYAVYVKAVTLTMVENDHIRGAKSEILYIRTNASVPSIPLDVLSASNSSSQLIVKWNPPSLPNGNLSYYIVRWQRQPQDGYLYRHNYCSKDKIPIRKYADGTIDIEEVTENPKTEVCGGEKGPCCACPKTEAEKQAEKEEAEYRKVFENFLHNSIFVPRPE
Sequence of Insulin-like growth factor 1 receptor (Homo sapiens) (P08069 741-1367 limits assumed): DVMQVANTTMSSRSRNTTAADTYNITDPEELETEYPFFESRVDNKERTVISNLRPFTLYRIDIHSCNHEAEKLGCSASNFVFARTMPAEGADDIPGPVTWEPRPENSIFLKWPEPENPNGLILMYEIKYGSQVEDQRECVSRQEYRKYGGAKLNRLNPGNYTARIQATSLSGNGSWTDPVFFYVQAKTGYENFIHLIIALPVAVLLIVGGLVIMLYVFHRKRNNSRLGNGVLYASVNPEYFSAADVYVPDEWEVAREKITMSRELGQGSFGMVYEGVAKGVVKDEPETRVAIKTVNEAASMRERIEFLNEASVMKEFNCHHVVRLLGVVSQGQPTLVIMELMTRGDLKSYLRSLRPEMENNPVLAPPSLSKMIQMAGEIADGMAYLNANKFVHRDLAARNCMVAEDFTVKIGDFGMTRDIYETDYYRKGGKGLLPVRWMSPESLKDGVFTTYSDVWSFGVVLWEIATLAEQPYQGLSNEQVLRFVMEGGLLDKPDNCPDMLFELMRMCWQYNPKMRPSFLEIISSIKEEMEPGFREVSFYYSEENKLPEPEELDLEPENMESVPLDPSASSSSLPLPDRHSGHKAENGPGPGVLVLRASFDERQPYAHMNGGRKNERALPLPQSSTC
Sequence of Interleukin-1 receptor-associated kinase 1 (Homo sapiens) (P51617 whole entry, looked up): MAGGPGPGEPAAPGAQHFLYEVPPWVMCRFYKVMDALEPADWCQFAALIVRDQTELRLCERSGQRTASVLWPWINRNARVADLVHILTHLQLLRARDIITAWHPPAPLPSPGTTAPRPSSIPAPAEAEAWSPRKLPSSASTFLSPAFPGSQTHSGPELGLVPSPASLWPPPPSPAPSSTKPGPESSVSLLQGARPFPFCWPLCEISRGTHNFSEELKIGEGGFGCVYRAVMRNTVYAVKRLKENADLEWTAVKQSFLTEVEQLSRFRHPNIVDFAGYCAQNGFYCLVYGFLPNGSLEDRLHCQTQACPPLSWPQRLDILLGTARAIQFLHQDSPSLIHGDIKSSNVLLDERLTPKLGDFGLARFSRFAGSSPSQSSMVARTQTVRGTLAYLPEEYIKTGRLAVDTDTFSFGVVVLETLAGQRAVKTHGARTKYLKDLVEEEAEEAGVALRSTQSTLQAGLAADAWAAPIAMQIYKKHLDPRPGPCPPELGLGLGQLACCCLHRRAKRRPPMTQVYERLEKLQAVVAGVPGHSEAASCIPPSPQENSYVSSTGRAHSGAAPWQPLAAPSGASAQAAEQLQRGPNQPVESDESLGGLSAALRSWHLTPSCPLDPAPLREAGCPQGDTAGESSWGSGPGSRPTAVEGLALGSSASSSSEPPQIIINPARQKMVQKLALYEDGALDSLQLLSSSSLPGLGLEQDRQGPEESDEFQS

Row | Compound | residual activity [1] | residual activity [2] | residual activity [3] | residual activity [4] | residual activity [5] | residual activity [6] | residual activity [7] | residual activity [8] | residual activity [9] | residual activity [10] | residual activity [11] | residual activity [12] | residual activity [13] | residual activity [14] | residual activity [15] | residual activity [16] | residual activity [17] | residual activity [18] | residual activity [19] | residual activity [20]
1 | O=C(c1cc2cc(O)ccc2[nH]1)c1cc2cc(O)ccc2[nH]1 | 2% | 79% | 80% | 109% | 77% | 70% | 34% | 65% | 23% | 50% | 20% | 55% | 64% | – | – | – | – | – | – | –
2 | O=c1cc(N2CCNCC2)oc2c(-c3ccccc3)cccc12 | 54% | 91% | 85% | – | – | 99% | 82% | 92% | 76% | 93% | 96% | 70% | 83% | 97% | 94% | – | – | – | – | –
3 | O=C(O)/C=C/c1cc(Br)c(Br)c(Br)c1Br | 58% | 101% | 97% | 98% | 35% | 105% | 65% | 101% | 68% | – | 94% | – | – | – | 141% | 144% | 100% | 90% | – | –
4 | O=C(c1ccccc1)c1ccc(N2CCOCC2)cc1O | 77% | 95% | 99% | – | – | – | – | – | 89% | 117% | 93% | 75% | – | 93% | – | – | – | – | 131% | –
5 | CC(C)N(CCC(=O)c1ccc2ccccc2c1)Cc1ccccc1 | 51% | 76% | 74% | – | – | – | – | 83% | 77% | – | – | 82% | – | – | – | – | – | – | 131% | –
6 | CCCC(=O)Oc1ccc2[nH]c(C(=O)c3cc4ccccc4[nH]3)cc2c1 | 59% | 79% | 93% | 104% | 100% | – | 93% | 85% | 69% | – | – | 80% | 105% | 90% | 77% | 107% | 90% | 89% | 134% | 93%
7 | Nc1n[nH]c2nc3ccccc3nc12 | 63% | 91% | 82% | 93% | 69% | 122% | 90% | 98% | 98% | 93% | 67% | 86% | – | – | – | – | – | – | 122% | –
8 | CC(C)c1nn(-c2c(Cl)cccc2Cl)c2nc(Cc3ccc(OCCO)cc3)[nH]c(=O)c12 | 63% | 94% | 86% | 99% | 90% | 109% | 100% | 103% | 84% | 104% | 91% | – | 98% | 107% | – | 85% | 102% | 99% | – | 105%
9 | COc1ccc(Cl)cc1NC(=O)Nc1cc(C)nc2ccccc12 | 69% | 86% | 94% | – | – | – | – | 96% | 100% | – | – | – | – | – | – | – | – | – | – | –
10 | O=C(CCCc1ccc(-c2ccccc2F)cc1)Nc1ccc(O)cc1 | 73% | 108% | 112% | 101% | 129% | – | 101% | 78% | – | 93% | 82% | 98% | 90% | 92% | 102% | 112% | 97% | 97% | 88% | 100%
11 | O=C1Nc2ccc(Cl)cc2/C1=C/c1cc(Cl)c(O)c(Cl)c1 | 38% | 79% | 42% | – | 88% | 100% | 67% | 84% | 81% | 75% | 51% | 74% | – | – | 63% | 96% | 95% | 57% | 111% | –
12 | COc1cc2c(cc1OC)-c1n[nH]c(Nc3cccc(F)c3)c1C2 | 43% | 78% | 66% | 109% | 112% | 101% | 110% | 73% | 68% | 76% | 34% | – | – | – | – | – | – | – | 99% | –
13 | Nc1nc(Nc2ccc(S(N)(=O)=O)cc2)nn1C(=O)c1c(F)cccc1F | 19% | 105% | 62% | – | – | – | 69% | – | 43% | 96% | 37% | 57% | – | 63% | – | – | – | – | 112% | –

Reference: ChEMBL document CHEMBL2218924, “A broad activity screen in support of a chemogenomic map for kinase signalling research and drug discovery” (Biochem J, 2013)
